The results in this text go back to PubChem BioAssay (Tox21).

Molecules are shown by their SMILES. Unmarked numbers belong to inactive results. Inconclusive results are not listed. The source made the active and inactive calls. Unless noted, the call rests on the fitted dose curve; in most records, active means well fitted curve in the direction sought with a large enough effect in the repeat runs; inconclusive means weak or mixed curves; inactive means no such curve, though single readings can be large; an effect the other way counts as inactive or inconclusive.

Assay [1] addresses Thyrotropin receptor (Homo sapiens) (UniProt P16473). As to the kind of experiment: qHTS assay to identify small molecule antagonists of the thyroid stimulating hormone receptor (TSHR) signaling pathway (AID 1259385; calls by dose curve; further: nearly all actives have a fitted effect of over 20% in size). The method in brief:
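TSHR-HEK293 cells (800/well) plated 18 h, then compounds with Ro20-1724 and TSH at 1.5 ng/mL final, 30 min at room temperature. cAMP quantified by HTRF (cAMP-d2/anti-cAMP-cryptate, 1 h); 15 concentrations in triplicate.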

Assay [2] can be described thus: qHTS assay to identify small molecule agonists of the estrogen receptor alpha (ER-alpha) signaling pathway in the presence of an antagonist - cell viability counter screen (AID 1259386).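 Further: cells exposed to compounds for 22 h at 37 °C before the viability read; nearly all actives have a fitted effect of over 30% in size.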 Further: potency means the concentration at half of the fitted maximal effect. On activity change, negative = cytotoxicity: series mostly up to about 92 µM. An outline of the steps: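 Cytotoxicity was measured in parallel with the ERE-luciferase agonist screen, in the same wells. The cells were VM7Luc4E2, which endogenously express ER-alpha, and treatment was with compounds plus 10.0nM ICI-182,780 for 22hr.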

The target of assay [3] is Progesterone receptor (Homo sapiens) (UniProt P06401). As to the kind of experiment: qHTS assay to identify small molecule agonists of the progesterone receptor (PR) signaling pathway (AID 1346784; calls by dose curve; further: nearly all actives have a fitted effect of over 30% in size). An outline of the steps:
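Agonist mode, quantitative HTS format in a HEK 293T line expressing a UAS-controlled beta-lactamase reporter; 16 hr compound exposure at 37C in 2% charcoal-stripped FBS, then LiveBLAzer B/G FRET fluorescence.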

Assay [4] has the same target. As to the kind of experiment: qHTS assay to identify small molecule antagonists of the progesterone receptor (PR) signaling pathway (AID 1346795; active means well fitted inhibition curve with a large enough effect in the signal ratio in the repeat runs, not every such curve was filed as active; the % refers to the signal ratio). An outline of the steps: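 HEK293T PR-UAS-bla reporter cells in charcoal-stripped serum (2%) received compound after a 6 hr settling period, followed by R5020 agonist at 1 nM final; 16 hr incubation preceded the FRET substrate step and fluorescence measurement.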

The nature of assay [5]: qHTS assay to identify small molecule agonists of the progesterone receptor (PR) signaling pathway - cell viability counter screen (AID 1346799; calls by dose curve; further: nearly all actives have a fitted effect of over 45% in size; further: potency means the concentration at half of the fitted maximal effect). The method in brief: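 Counter screen for cytotoxicity: compound-treated PR-UAS-bla HEK293T cells (16 hr, 37C, 5% CO2) were assayed with CellTiter-Glo, luminescence measured after 30 min at room temperature.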
Assay [6] is described as follows: qHTS assay to identify small molecule antagonists of the TGF-beta/Smad signaling pathway - cell viability counter screen (AID 1346824). Further: nearly all actives have a fitted effect of over 50% in size. Further: potency means the concentration at half of the fitted maximal effect. An outline of the steps:
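SBE-bla HEK 293T cells, incubated overnight, then compound plus 0.25 ng/mL TGF-beta1 (stock added) for 5 hr at 37 C. Viability was read in the same wells by CellTiter-Glo luminescence after 30 min at room temperature.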

The nature of assay [7]: qHTS assay to identify small molecule agonists of the TGF-beta/Smad signaling pathway (AID 1346859; active means well fitted activation curve with a large enough effect in the signal ratio in the repeat runs, not every such curve was filed as active; the % refers to the signal ratio; further: series mostly up to about 77 µM). An outline of the steps: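 Smad-responsive beta-lactamase reporter cells (HEK 293T) received compounds from DMSO stocks after overnight attachment, were incubated 5 hr, then treated 2 hr with FRET substrate before dual-emission fluorescence measurement (405 nm excitation).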

In assay [8] the target is Thyrotropin-releasing hormone receptor (Homo sapiens) (UniProt P34981). As to the kind of experiment: qHTS assay to identify small molecule antagonists of the thyrotropin-releasing hormone receptor (TRHR) signaling pathway (AID 1346877; active means well fitted inhibition curve with a large enough effect in the repeat runs, not every such curve was filed as active; further: series mostly up to about 51 µM). An outline of the steps: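 Antagonism is measured as suppression of the calcium response to 1 nM TRH in TRHR-HEK293 cells that have been dye-loaded for 2 h at 37 °C after overnight plating. Each compound is tested at 15 concentrations in triplicate.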
Chain of Thyrotropin-releasing hormone receptor (Homo sapiens) (P34981 whole entry, looked up): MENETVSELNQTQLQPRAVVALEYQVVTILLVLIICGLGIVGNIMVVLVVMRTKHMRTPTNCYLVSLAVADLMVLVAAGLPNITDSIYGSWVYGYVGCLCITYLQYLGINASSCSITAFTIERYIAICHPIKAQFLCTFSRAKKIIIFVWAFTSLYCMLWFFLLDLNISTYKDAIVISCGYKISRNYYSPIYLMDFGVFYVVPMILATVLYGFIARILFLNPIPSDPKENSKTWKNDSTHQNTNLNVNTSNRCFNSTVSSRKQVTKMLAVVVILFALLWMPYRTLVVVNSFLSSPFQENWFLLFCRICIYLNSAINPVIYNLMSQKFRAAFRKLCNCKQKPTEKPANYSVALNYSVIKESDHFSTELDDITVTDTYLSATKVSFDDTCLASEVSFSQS

Assay [9] shares this target. As to the kind of experiment: qHTS assay to identify small molecule agonists of the thyrotropin-releasing hormone receptor (TRHR) signaling pathway (AID 1346891; calls by dose curve;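 further: HEK293 cells expressing TRHR with calcium dye readout; series mostly up to about 58 µM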). The method in brief:
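Agonist-mode calcium mobilisation screen: TRHR-transfected HEK293 cells cultured overnight (18 h), dye-loaded for 2 h at 37 °C, exposed to compounds, and monitored by fluorescence for 3 min.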

The nature of assay [10]: Human pregnane X receptor (PXR) small molecule agonists, qHTS cell viability counter screen (AID 1346977). Further: nearly all actives have a fitted effect of over 50% in size. Further: potency means the concentration at half of the fitted maximal effect. An outline of the steps: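 Measures live-cell protease fluorescence (CellTiter-Fluor) in PXR-Luc HepG2 cells treated 24hr with compounds at 37C. Cells had 5hr to attach before pin transfer of DMSO solutions.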
Assay [11] in a line: Caspase-3/7 induction in HepG2 cells by small molecules, qHTS assay (AID 1346978). Further: nearly all actives have a fitted effect of over 15% in size. An outline of the steps: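 Wild-type HepG2 cells, 2,000/well, settled 5 hr at 37 C and 5% CO2, then compound-treated for 17 hr; caspase-3/7 activity read by luminescent Caspase-Glo 3/7 after 30 min at room temperature.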
The nature of assay [12]: Caspase-3/7 induction in CHO-K1 cells by small molecules, qHTS cell viability counter screen (AID 1346979). Further: nearly all actives have a fitted effect of over 35% in size. The method in brief: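 In the same wells as the caspase read, viability of compound-treated wild-type CHO-K1 cells was assessed using CellTiter-Fluor, added after 16hr at 37C and measured by fluorescence following 1hr further incubation.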
A short description of assay [13]: Caspase-3/7 induction in CHO-K1 cells by small molecules, qHTS assay (AID 1346980). Further: nearly all actives have a fitted effect of over 15% in size. An outline of the steps:
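Wild-type CHO-K1 cells exposed to compounds for 17hr at 37 C, 5% CO2. Caspase-3/7 activity then measured by Caspase-Glo 3/7 luminescence after 30min at room temperature.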

A short description of assay [14]: Caspase-3/7 induction in HepG2 cells by small molecules, qHTS cell viability counter screen (AID 1346981). Further: nearly all actives have a fitted effect of over 30% in size. Further: potency means the concentration at half of the fitted maximal effect. On activity change, negative = cytotoxicity: series mostly up to about 92 µM. The method in brief:
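Cell viability is measured as a cytotoxicity counter screen alongside the Caspase-Glo 3/7 readout in identical wells. Wild-type HepG2 cells are treated with test compounds for 16 hr at 37 C before CellTiter-Fluor addition and a 1-hr incubation.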

In assay [15] the target is Nuclear receptor subfamily 1 group I member 2 (Homo sapiens) (UniProt O75469). Nature of the assay: Human pregnane X receptor (PXR) small molecule agonists, qHTS assay (AID 1346982). Further: nearly all actives have a fitted effect of over 35% in size. Further: potency means the concentration at half of the fitted maximal effect. The method in brief:
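Cells: HepG2 stably carrying PXR-Luc. Medium held 5% charcoal-stripped FBS. Compounds in DMSO added after 5 hr plating, incubated 24 hr, then luminescence quantified with ONE-Glo.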

Assay [16] can be described thus: qHTS assay to identify small molecule agonists of the TGF-beta/Smad signaling pathway - cell viability counter screen (AID 1346829). Further: nearly all actives have a fitted effect of over 45% in size. Further: potency means the concentration at half of the fitted maximal effect. On activity change, negative = cytotoxicity: top concentration of the series differs between compounds. An outline of the steps: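 Compound-treated SBE-bla HEK 293T cells (5 hr, 37 C) were assessed for viability with CellTiter-Glo in parallel with the reporter read.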
For assay [17], the target named is Nuclear receptor subfamily 1 group I member 2 (Rattus norvegicus) (UniProt Q9R1A7). Nature of the assay: Rat pregnane X receptor (rPXR) activation by small molecules, qHTS assay (AID 1346983). Further: nearly all actives have a fitted effect of over 20% in size. To be noted: rPXR luciferase reporter cells, One-Glo luminescence, 24 h; max activation: hits give high values. An outline of the steps: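 Cell-based rPXR activation assay: rPXR cells, 2,000 per well, rested 5hr at 37 C, then exposed to compounds in DMSO for 24 hr at 37 C. Luciferase activity read by One-Glo luminescence after 30 min at room temperature.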
Chain of Nuclear receptor subfamily 1 group I member 2 (Rattus norvegicus) (Q9R1A7 whole entry, looked up): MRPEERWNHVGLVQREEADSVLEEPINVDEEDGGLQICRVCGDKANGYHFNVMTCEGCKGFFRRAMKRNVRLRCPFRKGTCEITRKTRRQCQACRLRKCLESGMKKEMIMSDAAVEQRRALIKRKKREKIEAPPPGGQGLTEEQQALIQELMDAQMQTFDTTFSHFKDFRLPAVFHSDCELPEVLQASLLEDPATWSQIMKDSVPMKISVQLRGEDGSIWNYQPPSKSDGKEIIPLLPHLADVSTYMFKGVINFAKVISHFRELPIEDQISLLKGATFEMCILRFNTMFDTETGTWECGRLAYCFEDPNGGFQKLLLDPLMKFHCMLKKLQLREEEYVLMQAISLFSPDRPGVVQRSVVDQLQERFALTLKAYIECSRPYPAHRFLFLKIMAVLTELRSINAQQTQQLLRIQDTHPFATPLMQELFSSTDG

The nature of assay [18]: qHTS assay to identify small molecule antagonists of the progesterone receptor (PR) signaling pathway - cell viability counter screen (AID 1346798). Further: series mostly up to about 92 µM; nearly all actives have a fitted effect of over 50% in size. The method in brief: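 Same-well multiplex: after 16 hr at 37C with compound and R5020 stimulation, HEK293T cells carrying a UAS-bla reporter received LiveBLAzer substrate (2 hr RT), then CellTiter-Glo (30 min RT) for luminescent viability.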
On the % scale 0 is the no-effect control and ±100 the full control effect.

Chain of Progesterone receptor (Homo sapiens) (P06401 whole entry, looked up): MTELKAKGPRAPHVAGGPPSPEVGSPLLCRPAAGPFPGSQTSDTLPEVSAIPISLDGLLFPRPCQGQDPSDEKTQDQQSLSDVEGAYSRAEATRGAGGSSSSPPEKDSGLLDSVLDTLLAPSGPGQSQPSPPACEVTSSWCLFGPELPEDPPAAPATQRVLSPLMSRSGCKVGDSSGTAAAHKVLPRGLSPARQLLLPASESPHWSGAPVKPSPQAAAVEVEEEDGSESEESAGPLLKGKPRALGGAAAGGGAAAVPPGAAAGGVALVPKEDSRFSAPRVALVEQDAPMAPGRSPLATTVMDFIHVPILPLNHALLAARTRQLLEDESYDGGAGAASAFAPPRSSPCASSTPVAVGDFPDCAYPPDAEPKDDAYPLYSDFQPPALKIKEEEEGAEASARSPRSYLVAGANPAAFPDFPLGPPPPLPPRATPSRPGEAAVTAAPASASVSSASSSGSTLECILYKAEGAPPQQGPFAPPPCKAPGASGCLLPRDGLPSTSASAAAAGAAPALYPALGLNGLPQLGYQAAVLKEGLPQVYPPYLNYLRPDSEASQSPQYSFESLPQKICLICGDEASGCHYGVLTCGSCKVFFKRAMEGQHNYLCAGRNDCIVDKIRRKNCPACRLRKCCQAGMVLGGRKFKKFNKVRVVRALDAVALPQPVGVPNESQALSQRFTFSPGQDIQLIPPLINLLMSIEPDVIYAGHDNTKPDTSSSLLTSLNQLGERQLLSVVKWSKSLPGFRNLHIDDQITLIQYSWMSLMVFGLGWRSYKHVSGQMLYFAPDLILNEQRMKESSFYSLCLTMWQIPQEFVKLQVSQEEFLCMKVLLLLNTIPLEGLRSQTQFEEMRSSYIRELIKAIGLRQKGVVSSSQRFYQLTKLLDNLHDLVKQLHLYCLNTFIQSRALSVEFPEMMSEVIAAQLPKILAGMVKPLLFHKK
Chain of Thyrotropin receptor (Homo sapiens) (P16473 whole entry, looked up): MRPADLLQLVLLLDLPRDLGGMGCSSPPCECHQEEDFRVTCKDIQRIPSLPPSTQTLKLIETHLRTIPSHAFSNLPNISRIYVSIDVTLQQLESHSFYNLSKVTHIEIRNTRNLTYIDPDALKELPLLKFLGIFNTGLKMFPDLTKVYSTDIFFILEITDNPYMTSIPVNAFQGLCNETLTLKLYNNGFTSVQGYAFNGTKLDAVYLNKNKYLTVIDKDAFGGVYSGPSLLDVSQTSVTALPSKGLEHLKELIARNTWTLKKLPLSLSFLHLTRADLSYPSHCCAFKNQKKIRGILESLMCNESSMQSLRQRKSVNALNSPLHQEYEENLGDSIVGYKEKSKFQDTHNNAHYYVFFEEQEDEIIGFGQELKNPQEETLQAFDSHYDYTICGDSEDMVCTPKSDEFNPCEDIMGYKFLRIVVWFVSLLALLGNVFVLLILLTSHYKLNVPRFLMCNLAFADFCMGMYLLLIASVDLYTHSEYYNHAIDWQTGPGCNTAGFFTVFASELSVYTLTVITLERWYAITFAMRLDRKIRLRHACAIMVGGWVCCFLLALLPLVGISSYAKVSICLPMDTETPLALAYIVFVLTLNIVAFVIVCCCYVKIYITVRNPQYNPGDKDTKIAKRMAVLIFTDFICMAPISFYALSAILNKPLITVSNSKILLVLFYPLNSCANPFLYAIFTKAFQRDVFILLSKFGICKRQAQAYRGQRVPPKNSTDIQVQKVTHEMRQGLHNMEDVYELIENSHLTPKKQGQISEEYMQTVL
Chain of Nuclear receptor subfamily 1 group I member 2 (Homo sapiens) (O75469 whole entry, looked up): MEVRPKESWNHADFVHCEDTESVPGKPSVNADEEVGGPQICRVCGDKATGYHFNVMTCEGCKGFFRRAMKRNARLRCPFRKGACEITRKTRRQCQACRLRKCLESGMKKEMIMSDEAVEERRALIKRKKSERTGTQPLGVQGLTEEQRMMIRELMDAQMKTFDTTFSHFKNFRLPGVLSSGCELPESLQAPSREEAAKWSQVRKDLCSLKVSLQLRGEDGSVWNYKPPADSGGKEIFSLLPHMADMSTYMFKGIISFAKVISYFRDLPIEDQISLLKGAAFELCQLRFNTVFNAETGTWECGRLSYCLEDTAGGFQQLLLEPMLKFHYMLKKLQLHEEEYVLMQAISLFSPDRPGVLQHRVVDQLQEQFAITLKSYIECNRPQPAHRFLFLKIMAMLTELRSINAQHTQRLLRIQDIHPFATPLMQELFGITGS

As for `NNC(=O)c1cccnc1`, the Potency result in assay [1], in assay [2], in assay [3], in assay [4], in assay [5] and in assay [6] was “inactive” in each case. Moreover, the Potency result in [8], in assay [9], in assay [10], in assay [11], in [12] and in [13] was “inactive” each time. The Potency result in assay [14] was “inactive”. The outcome in assay [7] was inactive. In addition, in assay [15], the Potency was 27.4 µM (active).
`CC(C)(CCl)C(=O)Cl`: the Potency entry in assay [1], in assay [2], in [3], in assay [4], in assay [6] and in assay [8] was “inactive” throughout. Further, the Potency entry in assay [9], in assay [10], in assay [11], in assay [12], in assay [13] and in assay [14] was “inactive” each time. For the same compound, the Potency in assay [5] is 48.5 µM (active). Moreover, in assay [7], the compound was classed as inactive.
For the compound `CC(C)N(CCC(C(N)=O)(c1ccccc1)c1ccccn1)C(C)C` (centres undefined), the Potency result in [1], in assay [2], in assay [3], in assay [4], in assay [5] and in assay [6] was “inactive” each time. The Potency result in assay [16], in [10], in assay [11], in assay [12], in assay [13] and in [14] was “inactive” each time. In addition, in assay [7], the compound was classed as inactive. Moreover, the max activation in [17] is -7.32%.
With `ClCC(Br)CBr` (centres undefined), the Potency entry in [1], in assay [2], in assay [3], in [4], in assay [5] and in assay [6] was “inactive” throughout. For the same compound, the Potency entry in [16], in assay [10], in assay [11], in [12], in assay [13] and in assay [14] was “inactive” each time. Moreover, the Potency result in [15] is “inactive”. Also, the result in assay [7] was inactive.
As to `O=[N+]([O-])c1ccccc1CCl`, the Potency result in assay [1], in assay [2], in [3], in assay [18], in assay [5] and in assay [6] was “inactive” in each case. In addition, the Potency result in [16], in assay [10], in assay [11], in assay [12], in assay [13] and in assay [14] was “inactive” each time. In assay [7], the result was inactive.
Regarding `CCC(Br)(CC)C(=O)NC(N)=O`, the Potency result in assay [1], in assay [2], in assay [3], in assay [4], in assay [6] and in assay [16] was “inactive” throughout. Also, the Potency entry in assay [8], in assay [9], in assay [10], in [11], in assay [12] and in [13] was “inactive” throughout. Also, in assay [14], the Potency result is “inactive”. In addition, the compound was called inactive in assay [7].
Turning to `NCC(CC(=O)O)c1ccc(Cl)cc1` (centres undefined), the activity change, negative = inhibition in [1] is 2.95% [at 0.349 µM]; in [4], 7.47% [at 0.348 µM]. For the same compound, the activity change, negative = cytotoxicity is 7.95% [at 0.349 µM] in assay [2]; 0.204% [at 0.349 µM] in assay [5]; -5.36% [at 0.29 µM] in assay [16]; -0.756% [at 0.349 µM] in [10]; 5.63% [at 0.349 µM] in [12]; 8.17% [at 0.349 µM] in assay [14]. Further, the activation is 1.24% [at 0.349 µM] in [3], -0.421% [at 0.29 µM] in [7], -0.989% [at 0.218 µM] in assay [9] and -6.38% [at 0.349 µM] in assay [15]. In [6], the viability change, negative = cytotoxic was 2.11% [at 0.29 µM]. Further, in assay [8], the activity, negative = inhibition was 7.63% [at 0.194 µM]. Further, in assay [11], the caspase activation is 1.78% [at 0.349 µM]. Besides, the caspase-3/7 activation in assay [13] is -0.192% [at 0.349 µM].
In the case of `O=[Se]=O`, the Potency result in assay [1], in assay [3], in assay [18], in assay [5], in [8] and in [9] was “inactive” in each case. Besides, the Potency entry in assay [11], in [13] and in assay [15] was “inactive” throughout. Further, the Potency in assay [2] was 21.5 µM (active); in assay [6], 9.7 µM (active); in [16] it was 4.86 µM (active); in assay [10] it was 24.2 µM (active); in assay [14], 21.5 µM (active).
